High-throughput results from PubChem BioAssay.
A selection: hits, their analogues and other compounds. The true share with any hit is near 7.5%.
ELG1 genotox: inducers of genotoxicity in HEK293T ELG1-luciferase cells; Potency, µM (highest dose often 46 µM), inactives show at the top dose activity change, positive = activation, hits mostly activators; HEK293T ELG1-luciferase reporter, luminescence, 16 h; actives 1.3% (n = 330,000); note: % of control where 0% means no effect; nearly all actives have a fitted effect of over 60% in size
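Reporter readout depends on ELG1 protein level, which increases with genetic stress. After 16 hr compound exposure at 37 °C, luciferase activity was quantified using ONE-Glo.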
NPC1 prom act: activates the NPC1 promoter; Huh7 NPC1 promoter luciferase reporter, 24 h; Potency, µM (highest dose often 9.22 µM), for inactives: at the top dose activation, hits mostly activators; actives 2.4% (n = 320,000); AID 485313; note: % of control where 0% means no effect; nearly all actives have a fitted effect of over 60% in size
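Luminescence from an NPC1 promoter-driven luciferase reporter in stably transfected Huh7 cells was measured after 24 h compound treatment at 37 °C, followed by 10 min ambient incubation with luciferase detection reagent.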
Luc counter: Kinase-Glo luciferase inhibition (counter-screen); Q27757; Kinase-Glo luciferase, ATP luminescence, 8 min; Potency, µM (highest dose often 38.3 µM), for the others: top-dose activity change, negative = inhibition, usual class: inhibitors; actives 0.28% (n = 200,000); note: % is set by controls: 0 for no effect and ±100 for the full control effect; nearly all actives have a fitted effect of over 60% in size
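Luminescence was the read-out, taken after 8-minute incubation at ambient temperature. Luciferase turned over luciferin with 10 uM ATP in imidazole pH 7.2 buffer containing KCl, MgCl2, Tween 20 and BSA.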
SMN2 splice up: SMN2 splice variant enhancement; HEK293 SMN2-luciferase splicing reporter, luminescence, 30-36 h; Potency, µM (doses to about 46.1 µM), for inactives: at the top dose activity change, positive = activation, actives largely listed as activators; actives 2.8% (n = 210,000); AID 1458; note: % of control where 0% means no effect; nearly all actives have a fitted effect of over 55% in size
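qHTS luciferase splicing reporter: luminescence rises when SMN2 exon 7 is included in transfected HEK293 cells. Compound exposure lasted 30-36 h at 37C, with 4.5 mM final sodium butyrate as control, followed by a ONE-Glo read.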
FLuc modulator: counter-screen for miR-21 project: firefly luciferase inhibitors or activators; Potency, µM (series often up to 57.5 µM), for the others: at the highest dose activity change, negative = inhibition, most hits filed as inhibitors; P08659; purified FLuc, Km substrates, luminescence inhibition; actives 6.9% (n = 360,000);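 note: plate controls were vehicle for no effect and reference inhibitor for full effect; nearly all actives have a fitted effect of over 55% in size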
Target sequence (P08659 whole entry, looked up): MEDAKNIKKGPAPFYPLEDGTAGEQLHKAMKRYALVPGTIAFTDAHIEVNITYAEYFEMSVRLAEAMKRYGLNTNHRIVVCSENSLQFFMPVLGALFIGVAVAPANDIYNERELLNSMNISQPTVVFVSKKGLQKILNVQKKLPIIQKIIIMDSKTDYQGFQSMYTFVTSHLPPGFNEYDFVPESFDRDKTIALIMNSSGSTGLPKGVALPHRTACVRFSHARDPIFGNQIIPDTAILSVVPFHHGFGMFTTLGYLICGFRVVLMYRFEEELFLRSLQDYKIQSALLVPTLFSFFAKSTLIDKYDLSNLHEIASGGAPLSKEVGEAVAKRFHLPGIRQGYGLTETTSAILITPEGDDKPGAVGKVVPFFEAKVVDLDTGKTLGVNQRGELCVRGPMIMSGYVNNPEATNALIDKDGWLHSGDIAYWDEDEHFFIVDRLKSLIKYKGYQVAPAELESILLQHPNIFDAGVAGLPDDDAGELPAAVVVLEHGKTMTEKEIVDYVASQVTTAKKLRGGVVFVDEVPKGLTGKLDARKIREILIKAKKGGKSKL
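Biochemical qHTS of compounds, final roughly 60 µM downward over six points, against 10 nM purified firefly luciferase using Km concentrations of substrates (10 uM D-luciferin, 10 uM ATP) in Tris acetate pH 7.5 buffer; luminescence output.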
Rab9 promoter act: activates the Rab9 promoter | AID 485297 | Huh7 Rab9 promoter-luciferase reporter, luminescence, 24 h | actives 2.8% (n = 320,000) | Potency, µM (highest dose often 9.22 µM), inactives show top-dose activation, negative = inhibition, actives largely listed as activators; note: % of control where 0% means no effect; nearly all actives have a fitted effect of over 60% in size
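Measured in stably transfected Huh7 cells bearing a Rab9 promoter–luciferase construct: 24 h compound treatment at 37 °C, followed by luminescence detection.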
* = called active by the depositor; ? = inconclusive; / = no result shown; [ ] = dose if it differs, or a comment. Calls come from the whole dose curve; as a rule, active = well fitted curve in the direction sought with a large enough effect; inconclusive = small, poorly fitted or top-dose-only effect, or another doubt; inactive = no such curve, though single readings can be large; an effect the other way counts as inactive or inconclusive. Potency is the fitted concentration of half-maximal effect.

SMILES	ELG1 genotox	NPC1 prom act	Luc counter	SMN2 splice up	FLuc modulator	Rab9 promoter act
Nc1nc(CSC(=S)N2CCOCC2)nc(Nc2ccc(F)cc2)n1	?	26%	3%	14µM*	?	?
CCN1C(=O)/C(=C/C=C2/CCCN2C)OC1=S	?	3.2µM*	-7%	/	?	?
O=C(CCc1ccccc1)Nc1ccccc1	0%	-4%	-2%	/	-3%	0%
COc1ccc(/C=N/Nc2cc(C)nc3ccc(Br)cc23)cc1	-6%	0%	/	/	21µM*	-4%[1.84 µM]
Nc1nc2ccc(Cc3ccncc3)cc2s1	?	19%	/	/	17µM*	?
COc1ccc(CNC(=O)COc2ccc(S(=O)(=O)N3CCOCC3)cc2C)cc1	-18%	-1%	/	/	-3%	2%
CCN(c1ncnc2c1cnn2-c1cccc(Cl)c1)C1CCCCC1	/	/	/	/	3.8µM*	/
COc1ccccc1NC(=O)CSc1nnc(NC(=O)Nc2ccc(C)cc2)s1	/	/	/	/	2.1µM*	/
COc1ccc(NC(=O)c2ccc3c(c2)C(=O)N(CC2CCCO2)C3=O)cc1O (stereo not drawn)	2%	1%	/	/	?	-6%
N/C(=N\OC(=O)c1ccc(OCC(F)(F)F)nc1)c1ccc(Cl)cc1	7%	1%	/	/	?	-1%
NC(=S)N/N=C/c1c(O)ccc2ccccc12	-12%	9%	/	/	-4%	-15%
CCCSc1nc2sc3c(c2c(=O)n1-c1ccc(C)cc1)CCCC3	/	/	/	-1%	2%	/
COc1cccc(NC(=O)CSc2nc3c(oc4ccccc43)c(=O)n2Cc2ccco2)c1	/	/	/	1%	-4%	/
Cc1ccc(S(=O)(=O)N(C)C)cc1NC(=O)COC(=O)c1ccc2c(=O)n3c(nc2c1)CCC3	-2%	-1%	/	/	4%	-1%
O/N=C/c1ccc(OCc2ccccc2)c(Cl)c1	16µM*	?	0%	11µM*	4.8µM*	3.5µM*
Clc1ccc(CSc2cc3c(nn2)-c2ccccc2CC3)cc1	6%	?	4%	12%	12µM*	28%
CC(C)c1ccc(-c2c(C#N)c(N)nc(SCC(=O)N3CCCCCC3)c2C#N)cc1	7%	-2%	5%	-18%	-2%	0%
N#Cc1ccccc1S(=O)(=O)N1CCNS(=O)(=O)c2ccccc21	-1%	/	/	/	/	/
COc1ccc(-c2cc(C(=O)NC3CCCC3)no2)cc1OC	7%	?	-3%	2%	-3%	25%
COc1cccc(OCCCCSc2ncccn2)c1	?	13%	0%	18%	?	16%
Cc1ccc(CCNC(=O)c2cc3cc4cc(C)ccc4nc3s2)cc1	/	/	/	/	-4%	/
CCCCc1nc2cc(C(=O)N(C)C3CCOCC3)ccc2o1	9.2µM*	?	/	/	13µM*	2.5µM*
C=CCn1c2ccccc2c(=O)c2cc(C#Cc3ccsc3)ccc21	10%	16%	/	/	0.67µM*	21%
Cc1ccc(-n2ncc3c2CC(C)(C)CC3NC(=O)CCc2ccncc2)cc1 (stereo not drawn)	-5%	-1%	/	/	-2%	1%
Cc1nonc1C(=O)N/N=C/c1ccc(O)c(O)c1	3%	-9%	6.3µM*	-11%	?	-14%
SMILES	ELG1 genotox	NPC1 prom act	Luc counter	SMN2 splice up	FLuc modulator	Rab9 promoter act
CC1CCCCC1NC(=O)COC(=O)c1ccc2ncsc2c1 (stereo not drawn)	5%	2%	/	/	-1%	-2%
COc1ccc(NC(=O)CCCn2cnc3ccccc3c2=O)cc1	4%	-4%	/	/	0%	-4%
CC(C)Oc1ccc(OCCn2c(=S)[nH]c3c(N)ncnc32)cc1	?	-3%	9%	-27%	27µM*	-1%
COc1ccc(NC(=O)c2cc(C)n(Cc3cccs3)c2C)cc1	?	0.56µM*	/	/	0.85µM*	0.32µM*
COc1ccc(/C=C/C(=O)Nc2cccnc2Cl)cc1	9.2µM*	2µM*	/	/	5.4µM*	2.5µM*
CC1(C)S[C@@H]2[C@H](NC(=O)[C@H](N)c3ccccc3)C(=O)N2[C@H]1C(=O)OC1OC(=O)c2ccccc21 (stereo partly drawn)	-3%	-4%	/	/	4%	-1%
CN(C)c1ccc(C(=C2C=CC(=[N+](C)C)C=C2)c2ccc(N(C)C)cc2)cc1	/	/	5µM*	-54%	/	/
O=C(Nc1nc(-c2ccc3c(c2)OCO3)cs1)C1CC1	16µM*	?	1%	11µM*	12µM*	3.5µM*
COc1cccc(-c2cc(=O)c3ccccc3o2)c1N	/	2.3µM*	-9%	11µM*	/	2.1µM*
CCc1ccc(-c2nc(SCC(=O)NC3CCS(=O)(=O)C3)n[nH]2)cc1 (stereo not drawn)	?	20%	/	/	5.4µM*	19%
O=C(NC1CC1)c1cc2cc3ccccc3nc2s1	?	2.2µM*	/	/	11µM*	3.5µM*
COc1ccccc1-c1nnc(NC(C)=O)s1	?	?	-7%	25µM*	6.7µM*	?
Cc1nc(-c2ccc(NC(=O)c3ccccc3Br)cc2)cs1	?	?	-2%	16µM*	6µM*	2.8µM*
O=C(Nc1ccccc1N1CCOCC1)c1cc2ccccc2o1	4%	?	/	/	9.5µM*	16%
COCCN(C(=O)c1ccco1)c1nnc(-c2ccc(F)cc2)s1	10%	28%	-1%	?	?	?
COc1ccc(C)cc1N(C(=O)c1ccco1)C(C(=O)NC1CCCC1)c1cc(OC)c(OC)c(OC)c1 (stereo not drawn)	-4%	-1%	/	/	0%	3%
Cc1ccc(NC(=O)c2ccc3c(c2)C(=O)N(CC2CCCO2)C3=O)cc1C (stereo not drawn)	2%	0%	0%	/	11µM*	14%
Cc1ccc(N=Nc2ccc3ccccc3c2O)cc1	?	0.56µM*	/	/	0.24µM*	2.5µM*
O=C(Nc1cccc(NC(=O)c2ccccc2Cl)c1)c1ccc(F)cc1	-1%	2%	/	/	?	-2%
O=C(NCCO)c1ccc(CSc2nc3ccccc3[nH]2)cc1	8%	-1%	2%	-5%	?	21%
COc1ccc(-n2c(=S)[nH]c3sc4c(c3c2=O)CCN(C)C4)cc1	0%	-4%	/	/	-3%	0%
COc1ccc(NC(=O)c2ccc3[nH]c(=O)c(=O)[nH]c3c2)c(OC)c1	0%	-3%	/	/	-2%	-2%
